Compound activity from PubChem.
Shown are actives, neighbours in structure and some others; about 2.8% of the full set was active somewhere.
GLP-1R inv ag = inverse agonists of human GLP-1 receptor; P43220; HEK293 GLP-1R CRE-luciferase, luminescence, 24 h; GLP-1R form is constitutively active; Potency, µM (titrated, usually from 38.3 µM), for inactives: at the highest dose activity change, negative = inhibition, hits mostly inhibitors; actives 1.6% (n = 410,000); further: potency means the concentration at half of the fitted maximal effect; on the % scale 0 is the no-effect control and ±100 the full control effect; nearly all actives have a fitted effect of over 55% in size
Target sequence (P43220 whole entry, looked up): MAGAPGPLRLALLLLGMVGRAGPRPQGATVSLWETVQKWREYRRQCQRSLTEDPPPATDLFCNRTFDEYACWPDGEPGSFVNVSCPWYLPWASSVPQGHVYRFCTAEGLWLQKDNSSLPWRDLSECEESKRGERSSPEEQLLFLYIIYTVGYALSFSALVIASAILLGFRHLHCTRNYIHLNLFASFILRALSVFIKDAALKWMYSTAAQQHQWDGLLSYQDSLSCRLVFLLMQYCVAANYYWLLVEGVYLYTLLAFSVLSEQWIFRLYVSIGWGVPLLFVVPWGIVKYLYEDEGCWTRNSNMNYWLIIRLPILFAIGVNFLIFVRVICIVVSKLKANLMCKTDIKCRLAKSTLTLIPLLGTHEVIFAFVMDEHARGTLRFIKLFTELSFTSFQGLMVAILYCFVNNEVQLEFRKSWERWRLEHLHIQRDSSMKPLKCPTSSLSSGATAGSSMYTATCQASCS
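HEK293 cells stably co-expressing a cAMP-responsive luciferase reporter and constitutively active GLP-1R were seeded, incubated 12 h, then exposed to compounds for 24 h at 37 C. Luminescence was read 12 min after detection reagent; inverse agonists lower signal.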
KCNH2 3.1 block = KCNH2 3.1 (human) potassium channel inhibition | actives 0.95% (n = 340,000) | U2OS KCNH2 3.1, thallium flux FluxOr; hits give low values | activity change, % (tested at about 1.8 µM);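 active means maximum activity change below -70%; inconclusive means maximum activity change from -70% to -50%; inactive means maximum activity change above -50%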;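 further: thallium influx rate constant from kinetic fluorescence after stimulation buffer; on the % scale 0 is the no-effect control and ±100 the full control effect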
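Thallium flux read-out: FluxOr dye with Red40 quencher in HBSS/HEPES, 45 min at RT. Rate constants from kinetic reads were normalized to positive and negative DMSO controls. Cells: U2OS virally expressing the 3.1 isoform.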
KCNH2 WT inh = inhibitors of human wildtype KCNH2 potassium channel. activity change, % at 1.84 µM. actives 0.37% (n = 340,000). U2OS, BacMam KCNH2, thallium flux FluxOr; hits give low values;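 active means maximum activity change below -70%; inconclusive means maximum activity change between -70% and -50%; inactive means maximum activity change above -50%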; further: on the % scale 0 is the no-effect control and ±100 the full control effect
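U2OS cells were transduced with wild-type KCNH2 virus (2.03 x 10^8 / mL) for 4 h at room temperature, then cultured overnight at 37 C. Thallium flux was read with FluxOr dye. Rate constants were normalized to DMSO controls.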
GLP1R ag = activates the human GLP-1 receptor; P43220; HEK293 GLP-1R CRE-luciferase, luminescence, 4-6 h; cells express a hypersensitive GLP-1R form; Potency, µM (series often up to 45.6 µM), for inactives: at the highest dose activation, actives largely listed as activators; actives 0.007% (n = 380,000); AID 624172; further: potency means the concentration at half of the fitted maximal effect; % of control where 0% means no effect
GLS inhibitor = glutaminase GLS (human) inhibition; GLS enzymatic activity, qHTS titration; Potency, µM (highest dose often 45.5 µM), for the others: at the top dose activity change, negative = inhibition, most hits filed as inhibitors; actives 0.21% (n = 410,000); further: potency means the concentration at half of the fitted maximal effect; on the % scale 0 is the no-effect control and ±100 the full control effect
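Compounds were pin-transferred onto hKGA, after which L-glutamine (1 mM solution) and a detection mix of glutamate oxidase, HRP and Amplex Red were added. Initial and 30 min RT fluorescence reads were collected.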
GLP1R cytotox = cytotoxicity counter-screen for GLP-1 receptor inverse agonists; HEK293 cAMP-luciferase reporter cells, luminescence, 24 h; Potency, µM (top dose mostly 38.3 µM), without a hit: top-dose activity change, negative = inhibition, hits mostly inhibitors; actives 0.13% (n = 410,000); AID 624418;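 further: loss of luciferase light is scored as toxicity; potency means the concentration at half of the fitted maximal effect; on the % scale 0 is the no-effect control and ±100 the full control effect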
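Quantitative HTS format, 1536 wells, 200 cells/uL seeded. Compounds: 23 nL, 24 h, 37 °C. Detection: luciferase reagent, luminescence at 12 min RT; decreased signal taken as cytotoxic.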
* = called active by the depositor; i = inactive; ? = inconclusive; . = not tested or not shown. Unless noted, the call rests on the fitted dose curve; in most records, active means well fitted curve in the direction sought with a large enough effect; inconclusive means small, poorly fitted or top-dose-only effect, or another doubt; inactive means no such curve, though single readings can be large; an effect the other way counts as inactive or inconclusive.

SMILES	GLP-1R inv ag	KCNH2 3.1 block	KCNH2 WT inh	GLP1R ag	GLS inhibitor	GLP1R cytotox
Cc1cccc(NC(=O)c2cc(S(=O)(=O)c3ccccc3)ccc2Cl)c1	8.9µM*	-19	2	-20%	9%	-10%
COc1ccc(Br)cc1CNC(=O)CN1CCSc2ccccc21	?	.	.	30%	5%	-10%
CN(C)CCNC(=O)C(=O)Nc1ccc2c(c1)N(S(=O)(=O)c1cccs1)CCC2	?	12	-6	12%	0%	4.5µM*
Oc1ccc(C[C@@H]2CNC(=S)N2CCc2cc(C(F)(F)F)cc(C(F)(F)F)c2)cc1	?	-9	7	25%	11%	-26%
CCOc1ccc(Nc2nc(Cc3nnc(SCC(=O)c4ccc(C)c(C)c4)o3)cs2)cc1	11µM*	-3	-12	4%	21%	?
OC(CNCC1(N2CCCCC2)CCCCC1)COc1ccc(Cl)cc1Cl (configuration not stated)	?	-86*	?	7%	0%	?
Cc1cccc(NC(=S)NC(C)CCc2ccccc2)c1 (configuration not stated)	?	6	3	11%	-7%	?
COCCn1c(SCC(=O)Nc2ccc(S(N)(=O)=O)cc2)nc2ccccc21	-30%	-2	6	1%	13%	-11%
Cc1ccc(/C(O)=C2\C(=O)C(=O)N(CC(C)O)C2c2ccc(N(C)C)cc2)cc1 (configuration not stated)	6%	-5	-123*	-11%	35%	0%
O=C(/C=C/Nc1ccccc1Br)c1ccccn1	2µM*	1	8	-22%	10%	-3%
CCC(O)c1cnc(OCc2ccccc2)nc1OCc1ccccc1 (configuration not stated)	10µM*	3	2	11%	-8%	8%
CCOc1ccc(CCNC(=O)c2cc3c(=O)n(C)c4ccccc4c3n2C)cc1OCC	8%	.	.	2%	-6%	0%
Cc1ccc(S(=O)(=O)N2CCN(CC(=O)N/N=C\c3ccc(O)c(O)c3)CC2)cc1	16%	7	-10	7%	?	-9%
CC1CCCN(CC(O)COCC2COc3ccccc3O2)C1 (configuration not stated)	-14%	6	-1	-8%	7%	-4%
CCOC(=O)[C@@H]1CSCCS(=O)(=O)N1	7%	1	-24	-2%	1%	0%
c1ccc(C[C@H]2CN=C(Nc3ccccc3)N2CCCC2CCCC2)cc1	?	-96*	-93*	14%	1%	-24%
CCC(C)NC(=O)CSc1nc(-c2ccc(F)cc2)cc(C(F)(F)F)n1 (configuration not stated)	2%	.	.	-2%	4%	1%
O=C(NCCS(=O)(=O)c1ccc(Br)cc1)c1ccc(F)cc1	2%	16	-251*	-1%	-13%	-5%
O=C(CCN1CCN(Cc2ccccc2)CC1)Nc1ccc(OCc2ccccc2)cc1	?	-95*	-39	-2%	0%	-11%
Cc1sc2ncnc(N3CCCCC3)c2c1C	51%	-8	6	5%	-2%	2%
CC12CC3(C)CC(C)(C1)CC(C(=O)NCCc1ccc(S(N)(=O)=O)cc1)(C2)C3	?	-3	7	5%	-15%	-7%
CC(=O)c1cccc(NC(=O)[C@H](Cc2ccccc2)N2Cc3ccccc3C2=O)c1	10%	.	.	0%	5%	2%
CCC(=O)Nc1cccc(-c2nnc(SCC(=O)c3ccccc3)n2C)c1	12%	-91*	0	-6%	1%	0%
COc1ccc(-n2nnc(C(=O)Nc3ccccc3F)c2N)cc1	8%	.	.	-2%	-8%	-1%
NC(=S)N/N=C\c1ccccc1OCc1ccccc1	5.6µM*	1	9	-2%	12%	?
SMILES	GLP-1R inv ag	KCNH2 3.1 block	KCNH2 WT inh	GLP1R ag	GLS inhibitor	GLP1R cytotox
CC1=NNC(=O)/C1=C\c1cn(-c2ccccc2)nc1-c1cccs1	?	0	.	1%	-20%	7.9µM*
O=C(NC1CCN(C(=O)Nc2cccc(Cl)c2)CC1)c1ccco1	8%	4	-2	10%	1%	0%
CCN(CC)S(=O)(=O)c1ccc2oc(C(=O)N3CCc4ccccc4C3)c(C)c2c1	?	.	21	-2%	4%	-20%
O=C(ONC(=O)C1C2C=CC(C2)C1C(=O)NOC(=O)c1ccccc1)c1ccccc1 (configuration not stated)	96%	4	12	-2%	13µM*	-23%
CCc1nnc(SC(CC)C(=O)Nc2cc(C)ccc2C)c2cc3occc3n12 (configuration not stated)	3%	.	.	.	5%	1%
Cc1ccc(NC(=O)CN(C)Cc2nc3ccccc3c(=O)[nH]2)c(Br)c1	5%	-25	2	7%	0%	-3%
CC1(C)CC(C(CCN(Cc2ccccc2)C(=O)c2ccco2)c2ccc(F)cc2)CCO1 (configuration not stated)	7.9µM*	-21	3	-29%	2%	?
CN(CC(=O)Nc1ccc(OC(F)(F)F)cc1)C(=O)Cc1ccc2c(c1)CCC2	5.6µM*	-9	15	2%	-1%	1%
Cc1ccc(S(=O)(=O)NCc2c(Cl)cccc2Oc2ccccc2)cc1	?	11	0	5%	-6%	1%
O=S(=O)(c1ccc(Cl)cc1)N1CCN(C(=S)Nc2ccc(F)c(Cl)c2)CC1	8.9µM*	-7	-3	-6%	14%	-17%
COc1ccc(NC(=O)Cn2nnc(-c3ccccc3NS(=O)(=O)c3ccccc3)n2)cc1	7.1µM*	-2	13	-2%	-10%	-1%
Cc1ccc(S(=O)(=O)N2C(=O)CCC2C(N)=O)cc1 (configuration not stated)	18%	24	9	-2%	0%	1%
CCOC(=O)c1sc(NC(=O)c2c(CC)noc2C)nc1C	13%	-11	0	1%	0%	-4%
O=C1CC(=O)N(Cc2ccco2)C(=S)N1	7%	8	1	-17%	?	-5%
COC(=O)[C@]12CCCCC=C1N(Cc1ccccc1)C(=O)[C@H](CC(=O)NCC13CC4CC(CC(C4)C1)C3)C2	10µM*	.	.	-2%	2%	-23%
COc1cccc(OCc2cc(C3Nc4ccccc4C(=O)N3Cc3ccco3)ccc2OC)c1 (configuration not stated)	0%	-12	3	-1%	10%	-4%
C=CCOC(=O)C1=C(C)NC(C)=C(C(=O)OCC=C)C1/C=C/c1ccccc1	5µM*	-27	1	3%	1%	-26%
